According to the supplement of paper PMC11417369:
± gives the standard deviation of the averaged measurements. In all, about 25,000 sequences were measured (“ln(normalized median fluorescence intensity)”: median about 8.6, highest 2% from about 10 on). Many of the other results were omitted from the sample, so the highest values are more common in it than they were.

System: PfAP2-EXP AP2 domain (GST-tagged)
Experiment: gcPBM binding intensity (ln(normalized median fluorescence intensity)); higher = stronger DNA binding
Method in brief: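 Each value is the highest Masliner-normalised natural-log median intensity across replicate spots of either orientation of a probe. The probes were primer-extended double-stranded 36-bp intergenic genomic sequences on an Agilent 4 × 180k array, alongside negative controls, exposed for 1 h to GST-tagged P. falciparum DNA-binding domains expressed in E. coli. Bound protein was picked up with Alexa488 anti-GST antibody and scanned at 488 nm.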

First: TATAATATAAGGATCACACACAAACACCCATATATA [CACACA_site4468]
Second: CACCCACACCAACACACACACATATATATATATATA [CACACA_site362]
The “gcPBM binding intensity (ln)” value of the first is lower: 8.74 ± 0.52 for the first, 10.4 ± 0.2 for the second.

“AATAACCACCAACACACACACATATATATATATATA [CACACA_site3540]” and “AAGGATCACCCACAAACACACATATATATATATATA [CACACA_site559]” are within error of each other in “gcPBM binding intensity (ln)” value: 10.2 ± 0.45 for the first, 10.4 ± 0.16 for the second.

“TATAAACACCCATATAAACACACATATAAACCAACA [CACACA_site8790]” and “CACACCCACCAACACACACACACACCCACCCATATA [CACACA_site366]” are within error of each other in “gcPBM binding intensity (ln)” value: 8.73 ± 0.43 for the first, 8.61 ± 0.57 for the second.

“AATATAATATAAGGATCACACACAAACACCCATATA [CACACA_site8084]” and “GTCTATTCAAAAAAGTGTACGGACATATAAACATAC [XGTACX_site6516]” are within error of each other in “gcPBM binding intensity (ln)” value: 8.91 ± 0.61 for the first, 9.04 ± 0.28 for the second.

First: ATATATATATTTACATGTACACATCTATATATAAAC [XGTACX_site5581]
Second: GCACATCTATATGAAACACACATGGAAACATCTCTT [CACACA_site7793]
The “gcPBM binding intensity (ln)” value of the first is higher: 9.445 ± 0.049 for the first, 8.47 ± 0.35 for the second.

“TAAAGTTTTTTTTTAACACACACATAATAAAATAAA [CACACA_site8042]” and “TTTCTATTACGAACGTGTACATACATTATTCTTAAA [XGTACX_site5816]” are within error of each other in “gcPBM binding intensity (ln)” value: 8.46 ± 0.51 for the first, 8.88 ± 0.26 for the second.

“TAAAGAGTTACCATTTGTACTTACGCACACATAAAA [XGTACX_site3145]” and “AATTAAATATTATAAACACACATATAGATTATTTTT [CACACA_site6538]” are within error of each other in “gcPBM binding intensity (ln)” value: 8.45 ± 0.37 for the first, 8.17 ± 0.49 for the second.

“ACAAAATAAAACATCTGTACATATTATTATTATAAG [XGTACX_site4802]” and “AAAACATTGTTTATGTGTACATAATTATATTTACAA [XGTACX_site6926]” are within error of each other in “gcPBM binding intensity (ln)” value: 8.34 ± 0.35 for the first, 8.45 ± 0.39 for the second.

“ATTATATATATAAAGTGTACAAAAAAAAAAAAAAAA [XGTACX_site3134]” and “TATGTAACAAAAAAAAGTACACATATATATAGTGTA [XGTACX_site7772]” are within error of each other in “gcPBM binding intensity (ln)” value: 8.46 ± 0.33 for the first, 8.52 ± 0.39 for the second.

Compared with “CATATTAGGACAAAGTGTACATATATATATATATAT [XGTACX_site1172]”, “AAAAATATAATATAATGTACACAAAAAAAAAAAATC [XGTACX_site1427]” is lower in “gcPBM binding intensity (ln)” value: 10.3 ± 0.27 for the first, 8.73 ± 0.49 for the second.

Going from “ATAATCTGACAAATGTGTACACATATATATATATAT [XGTACX_site2379]” to “ATATATTATATAAAGTGTACAAAAAAAATATATAAA [XGTACX_site8065]”, the “gcPBM binding intensity (ln)” value falls from 10.3 ± 0.34 to 8.91 ± 0.41.

“ATCTGACAAAAGTGTACACATATATATATATATATA [CACACA_site4814]” and “GTGTACAGACACAAAATATATACATATATATATATA [CACACA_negctrl_site1796]” are within error of each other in “gcPBM binding intensity (ln)” value: 10.2 ± 0.61 for the first, 9.87 ± 0.54 for the second.

Going from “TATATATATATAATGTGTACACAAATATATATTATA [XGTACX_site8786]” to “TAGTTACCTTAATATTGTACTTTTCTTTCATATATG [XGTACX_site1309]”, the “gcPBM binding intensity (ln)” value falls from 9.74 ± 0.23 to 8.82 ± 0.38.

“TATAATATATATTTGTGTCCACAACATTTTTAATAT [XGTACX_site2089]” and “TTTTTTTTTTGATGTTGTACATATATATTATATAAT [XGTACX_site2765]” are within error of each other in “gcPBM binding intensity (ln)” value: 8.56 ± 0.28 for the first, 8.55 ± 0.4 for the second.

“AAAACAAAATAGGGAACACACACATGTCAATATATA [CACACA_site8834]” and “TCCCATAATATTAGTAGTACTATTAATATTTTCAGG [XGTACX_site4925]” are within error of each other in “gcPBM binding intensity (ln)” value: 8.88 ± 0.41 for the first, 8.33 ± 0.42 for the second.

Going from ATTTATATTAAAAGTGTGCACTTTTTTTTTTTTTTT to ATATATTTTATATGTGTGCACTATATATATATATAT, the “gcPBM binding intensity (ln)” value rises from 8.67 ± 0.042 to 10.3 ± 0.18.

Going from ATTTTTTTCTTAGGAGTGCACTTATATTTATTTTAT to “TTTATATTCTTAAGTGTGCACTATATATATATATAT [GTGCAC_site9719]”, the “gcPBM binding intensity (ln)” value rises from 9.12 ± 0.11 to 10.38 ± 0.049.

“ATCATATTTTTATGTGTGCACTTTTTTTTTTTTTTT [GTGCAC_site9555]” and TATATATAAATATATGTGCACTTTTTATATTTATAT are within error of each other in “gcPBM binding intensity (ln)” value: 9.02 ± 0.099 for the first, 9.06 ± 0.099 for the second.

Going from “TTTATATCTTATTATAGGAAAATGAATATTTTCTCT [TGCATGCA_negctrl_site478]” to “TATTTTAACTTCTCATGTACATATATTATGTCTATA [XGTACX_site249]”, the “gcPBM binding intensity (ln)” value rises from 8.19 ± 0.36 to 9.01 ± 0.39.

“ATAGAACTGAATAAATCTATAAATAAATATATATAT [GTGCAC_negctrl_site604]” and “AATATAAACACAAACACACACATATAGATTTATATA [CACACA_site6263]” are within error of each other in “gcPBM binding intensity (ln)” value: 9.16 ± 0.23 for the first, 8.55 ± 0.38 for the second.

First: TATAAAATTACATTTTGTCATTTATTTTTTCCCACT [TGCATGCA_negctrl_site110]
Second: TTTTGGTTAATTCCCCCCATTACATTATGTCATGTC [CACACA_negctrl_site229]
The “gcPBM binding intensity (ln)” value of the first is lower: 8.28 ± 0.45 for the first, 10.185 ± 0.007 for the second.

“ATTTTTGTTATTACATGTACCCATAATTATTATTAA [XGTACX_site3558]” and “TTTTGTTTAAAAAAAAAAAACAAAAAAAAGCAATTA [CACACA_negctrl_site314]” are within error of each other in “gcPBM binding intensity (ln)” value: 9.22 ± 0.44 for the first, 8.32 ± 0.51 for the second.

For “TAATTATATGTATACACACACATACATTTACATAAC [CACACA_site3238]”, the “gcPBM binding intensity (ln)” value was 8.66 ± 0.52.
